GPR151 ag – activators of human GPR151, primary screen, cell-based, PathHunter beta-arrestin, luminescence; PathHunter beta-arrestin GPR151 cells; activation, % at 11.2 µM; actives 1% (n = 650,000); AID 1508602, 2020; in the data active means activation above about 4.9%;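 further: 0% = median of compound wells and 100% = cells with positive control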
MITF inh – MITF inhibitors, primary screen, biochemical, AlphaScreen, human. AlphaScreen MITF homodimerization, bead proximity signal. inhibition, % at 2.6 µM. actives 0.91% (n = 650,000). AID 1259374, 2018; in the data active means inhibition above about 50%;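 further: 0% = vehicle wells with protein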
FBW7 act – FBW7 E3 ligase activators, primary screen, biochemical, AlphaScreen, human; normalized activity (activation), % at 26.1 µM; AlphaScreen FBW7–phospho-cyclin E peptide binding, activator screen; actives 0.13% (n = 650,000); in the data active means normalized activity above about 1.9%;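 further: purified mutant Fbw7 with reduced substrate affinity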
TEAD-YAP inh – TEAD-YAP interaction inhibition, primary screen, TEAD-YAP interaction inhibitor project, luminescence, HEK-TIYL cells | TEAD-Gal4/YAP UAS-luciferase luminescence | inhibition, % at 9.12 µM | actives 1.4% (n = 640,000) | AID 1259422, 2018; in the data active means inhibition above about 32%;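 further: 0% = median of test compound wells and 100% = reference inhibitor wells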
GPR151 conf act – GPR151 activators, triplicate retest, confirmation, cell-based, PathHunter beta-arrestin, luminescence. shares compounds with GPR151 ag. GPR151 PathHunter beta-arrestin cells, 90 min; % of EA-reagent control over plate median. activation, % at 11.2 µM. 6,700 tested, under 10 active. AID 1508609, 2020;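 active means mean percent activation across replicates above the confirmation screen cutoff of 4.91%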
GPR119 counter – GPR119 activators in beta-arrestin cells, counter-screen for GPR151 activator project, cell-based, PathHunter beta-arrestin, luminescence, triplicate; activation, % at 11.2 µM; 90 min; 0 = compound-well median, 100 = enzyme-acceptor control; actives 0.3% (n = 6,700); shares compounds with GPR151 ag;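 active means mean percent activation in the counterscreen above 29.09%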;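 further: counterscreen on off-target GPR119 to flag nonselective hits from the GPR151 activator screen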
Target sequence (Q8TDV5 whole entry, looked up): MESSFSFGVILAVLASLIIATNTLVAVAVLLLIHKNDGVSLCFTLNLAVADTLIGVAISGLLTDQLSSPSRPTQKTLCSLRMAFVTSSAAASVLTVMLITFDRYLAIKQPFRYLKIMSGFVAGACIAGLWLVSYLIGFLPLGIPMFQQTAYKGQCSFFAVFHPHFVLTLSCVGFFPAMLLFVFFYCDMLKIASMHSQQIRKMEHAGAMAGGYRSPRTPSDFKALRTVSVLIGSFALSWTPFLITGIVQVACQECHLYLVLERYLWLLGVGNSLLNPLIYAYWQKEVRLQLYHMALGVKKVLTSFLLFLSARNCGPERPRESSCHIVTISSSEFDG
Numbers without * were called inactive; x = no result shown; ! = a repeat was not active. Compounds with a hit are over-represented: about 3.4% of the library has one in this group of screens.

SMILES | GPR151 ag | MITF inh | FBW7 act | TEAD-YAP inh | GPR151 conf act | GPR119 counter
CCc1ccc(C(=O)/C=C/Nc2ccc(O)cc2)cc1 | 1.1 | 1.4 | -0.5 | 2.2 | x | x
Cc1ccc(C)c(NC(=O)c2ccc(NC(N)=O)cc2)c1 | 1.3 | 6.5 | 0.1 | 1.3 | x | x
CCc1cccc(CC)c1NC(=O)CSc1cccc[n+]1[O-] | 2.5 | 0.4 | 0.2 | 19.8 | x | x
CCOc1ccc(C(=S)N2CCCCC2)cc1 | 6.2* | -29.6 | 0.1 | -19.1 | -0.5 | -9.0
OC(COCc1ccccc1)C(O)COCc1ccccc1 (stereo unspecified) | -0.2 | 16.0 | -0.1 | -4.6 | x | x
CC(=O)Cn1c(=O)c2c(nc3n(-c4ccccc4)c(C)c(C)n23)n(C)c1=O | 11.1* | 11.4 | -0.1 | 7.8 | 0.0 | 4.4
Cc1c(C(=O)Nc2ccc(Oc3ccc(Cl)cc3)cc2)sc2ncn(CC(=O)Nc3cccc(C(F)(F)F)c3)c(=O)c12 | 0.7 | 18.0 | -0.5 | 8.4 | x | x
COc1ccc(C#C[C@@H]2C=C[C@H](OC(C)=O)[C@@H](COC(C)=O)O2)cc1 | 9.3*! | -8.2 | 0.1 | x | 0.8 | -4.8
COCC1CCCCN1C(=O)CC1(c2ccccc2)CC(=O)N(CCc2ccccn2)C1=O (stereo unspecified) | 5.4* | 17.0 | 0.7 | -2.4 | -0.1 | 7.8
COc1ccc(CCc2nnc(CCC(=O)NCCc3ccccc3F)o2)cc1 | 6.5* | 1.3 | -0.2 | -4.1 | 0.1 | -3.6
C#CCOC(=O)CCCC(=O)Nc1ccc([N+](=O)[O-])cc1Cl | 0.4 | 5.7 | -0.1 | 3.9 | x | x
Cc1ccc(N2C(c3ccc(N(C)C)cc3)C(=O)C2N2C(=O)c3ccccc3C2=O)cc1 (stereo unspecified) | 8.4* | 22.6 | 0.6 | -0.7 | -0.2 | 3.6
Cc1sc2nc(CSCC(=O)NC3CC3)[nH]c(=O)c2c1C | 6.1* | -9.9 | -0.1 | -2.8 | -0.5 | 2.0
O=C(Nc1ccc2c(c1)OCCO2)c1ccccc1 | -0.5 | 10.0 | 0.1 | 11.8 | x | x
Cc1ccsc1CCNc1c(-c2ccccc2)c(=O)c1=O | 5.2* | 11.6 | 0.1 | 9.2 | 0.8 | 10.4
O=C(Nc1nnc(-c2cccc([N+](=O)[O-])c2)s1)c1cccs1 | 8.6* | -2.6 | -0.1 | 4.9 | 0.5 | -3.0
CC(C)CNC(=O)C1=CC(c2ccc(F)cc2)=NS(=O)(=O)N1C | 7.5* | 2.4 | 0.0 | -8.5 | -0.1 | -7.9
O=C(NCCN1CCOCC1)c1ccc2c(c1)ncn2-c1ccc(F)cc1F | 5.4* | 17.5 | 0.1 | -1.4 | -0.9 | -11.5
COC(=O)c1cc2c(N3CCC(Cc4ccccc4)CC3)ncnc2s1 | 5.5* | 5.5 | -0.2 | -1.9 | 1.8 | 6.1
O=[N+]([O-])c1ccc(C2Nc3ccccc3S(=O)(=O)N2Cc2ccccc2)cc1 (stereo unspecified) | 6.7* | 2.7 | -0.2 | -3.4 | 0.2 | -6.4
CN(Cc1ccccc1)C(=O)C1CCCN(S(=O)(=O)c2cnc[nH]2)C1 (stereo unspecified) | 0.4 | 5.7 | 0.7 | -5.3 | x | x
Cc1ccc(N=c2c([N+](=O)[O-])nn(-c3ccccc3)n2O)c(Cl)c1 | 0.8 | -2.3 | -0.1 | 6.6 | x | x
Cc1sc2ncn(CC(=O)NCc3ccccn3)c(=O)c2c1C | 5.1* | -14.0 | -0.1 | -5.5 | -0.3 | -10.7
Cc1ccc(S(=O)(=O)Nc2cc3c4c(oc3cc2C)CCCC4=O)cc1 | 0.5 | 8.3 | 0.0 | 9.7 | x | x
CN(C)C(=O)CSc1nc2ccc(NC(=O)c3ccccc3)cc2s1 | 0.8 | -9.5 | -0.1 | -38.4 | x | x
SMILES | GPR151 ag | MITF inh | FBW7 act | TEAD-YAP inh | GPR151 conf act | GPR119 counter
CC(CNC(=O)c1ccc([N+](=O)[O-])cc1Cl)CN(C)C (stereo unspecified) | 0.7 | -8.0 | 0.1 | -0.3 | x | x
COc1ccc(N/C=C/C(=O)c2ccc(OC)c(OC)c2)cc1 | 1.5 | -8.5 | 0.0 | -5.7 | x | x
O=C(Nc1cccc2ccccc12)C1CC(=O)N(c2cccc(Cl)c2)C1 (stereo unspecified) | 6.9* | 7.3 | 0.3 | -1.0 | 0.1 | 6.0
COCCNS(=O)(=O)c1ccc(Cl)c(C(F)(F)F)c1 | 8.8* | 2.8 | 0.1 | 5.4 | 0.6 | 7.2
O=C1NC(=S)NC(=O)C1=Cc1cccc(OC(=O)c2ccc(Cl)cc2)c1 | 5.9* | 11.5 | 0.4 | -1.2 | 0.5 | 10.3
Cc1nnc2n1CCN(C(=O)c1ccccc1N(C)C)CC2 | 5.2* | -10.1 | -0.1 | -6.3 | 0.9 | 4.4
COC(=O)NNC(=S)NCc1ccc(C)cc1 | 5.6* | -1.9 | 0.2 | 0.1 | -0.9 | -10.9
CN(C)CCC(Oc1ccc(F)cc1)c1ccc(S(C)(=O)=O)cc1 (stereo unspecified) | 5.6* | 33.7 | -0.1 | 6.0 | -0.3 | 9.6
O=C(CCCC(=O)NC1CCCCC1)N/N=C/c1ccncc1 | 0.6 | 4.6 | -0.1 | 4.4 | x | x
O=S(=O)(c1cccc(S(=O)(=O)N2CCOCC2)c1)c1ccc(Cl)c(Cl)c1 | 5.5* | 10.3 | 0.0 | 5.2 | 0.5 | 12.9
COc1ccc(Br)cc1C1=N/C(=C\c2cccc(OC)c2OC)C(=O)O1 | 6.8* | 18.6 | 0.0 | -7.8 | 0.5 | 8.8
COc1ccc(-c2noc(N3CCC(C(=O)NC(C)CCc4ccccc4)CC3)n2)cc1 (stereo unspecified) | 5.1* | -12.8 | -0.1 | -11.0 | -0.7 | -7.8
COc1ccccc1C(=O)Nc1ccc(NC(=O)c2ccccn2)cn1 | -0.4 | -4.2 | -0.1 | 0.1 | x | x
O=C1CSC(c2ccc(Br)cc2)N1c1ccc(Cl)cc1 (stereo unspecified) | -0.4 | 1.3 | -0.2 | 2.9 | x | x
COc1cc(C(=O)Nc2nnc(C)s2)c(Br)c(OC)c1OC | -2.3 | -8.6 | 0.8 | -1.1 | x | x
COc1ccc(C(=O)NC2CC2)cc1OC1CCN(C2Cc3ccccc3C2)CC1 | 11.3* | 3.6 | -0.1 | -22.9 | -0.3 | -0.9
COc1ccc(OC)c(/C=N/NC(=O)c2[nH]ncc2Br)c1 | -1.7 | 12.3 | 0.5 | -33.2 | x | x
COc1ccc(C(=O)C2CCN(CC(=O)NC3CCCC3)CC2)cc1 | -0.8 | -2.8 | 0.0 | 7.4 | x | x
CN(C)c1ccc(-c2cnc3c(n2)[nH]c(=O)n3-c2ccccc2)cc1 | 6.0* | -0.6 | 0.1 | -10.4 | -0.6 | -6.9
CC(=O)N1N=C(c2ccccc2)CC1(C)O (stereo unspecified) | 0.3 | 11.4 | 0.0 | -2.9 | x | x

Screens deposited in PubChem BioAssay by The Scripps Research Institute Molecular Screening Center.
